Test systems include SK-MEL-2 melanoma; EKVX NSCLC; SN12C renal; UO-31 renal; TK-10 renal; ACHN renal; CAKI-1 renal; A498 renal; CCRF-CEM leukemia; MOLT-4 leukemia; SR leukemia; RPMI-8226 leukemia; OVCAR-8 ovarian; OVCAR-5 ovarian; OVCAR-4 ovarian; SK-OV-3 ovarian; IGROV1 ovarian; OVCAR-3 ovarian; HS 578T breast; NCI/ADR-RES ovarian.
Holding throughout (assay): NCI-60 one-dose screen, 48 h (100 = growth as untreated, 0 = no growth, -100 = all killed)
What all share (conditions): 10 µM unless noted

About 83,000 compounds went through this panel and 20% of them were active in at least one assay; those are over-represented in the sample as a whole.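 How to read the values: 0–100, growth inhibition (40 = 60% inhibited); 0, no net growth; -100 to 0, cell death (-40 = 40% of starting cells died; -100 = all dead).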 Values without a mark were called inactive. Active and inactive are the calls of the source. The calls were made as follows: active = growth percent below 10; inactive = the rest.

On to `COc1cc(C2CC(c3ccc(Cl)cc3)=NN2C(C)=O)ccc1Oc1ccnc2cc(Cl)ccc12` (stereo not given), for which the growth with SK-MEL-2 melanoma is 67.2%; in the experiment with EKVX NSCLC, 51.9%; in the experiment on SN12C renal, 70.9%; in the experiment on UO-31 renal, 57.5%; in the experiment on TK-10 renal, 37.4%; with ACHN renal, 18.8%. In addition, the growth with CAKI-1 renal is 26.1%; in the experiment on A498 renal, 69%; in the experiment on CCRF-CEM leukemia it was 87.1%; with MOLT-4 leukemia, 97.4%; in the experiment with SR leukemia, 76.4%; with RPMI-8226 leukemia, 87.3%. The growth was 26.8% with OVCAR-8 ovarian; 81.2% in the experiment with OVCAR-5 ovarian; -23.8% (active) in the experiment on OVCAR-4 ovarian; 18.4% in the experiment with SK-OV-3 ovarian; 58.1% with IGROV1 ovarian; 24% in the experiment on OVCAR-3 ovarian. The growth in the experiment on HS 578T breast is 38.8%; with NCI/ADR-RES ovarian, 53.2%.
On to `Cn1c(-c2ccccc2)cc(=O)n1-c1ccccc1`, for which the growth was 121% in the experiment with SK-MEL-2 melanoma; 93.7% in the experiment with EKVX NSCLC; 107% in the experiment with SN12C renal; 101% in the experiment with UO-31 renal; 116% in the experiment on TK-10 renal; 109% in the experiment on ACHN renal. Further, the growth is 95.6% in the experiment on CAKI-1 renal; 89.1% in the experiment with A498 renal; 91.1% in the experiment on CCRF-CEM leukemia; 99.6% in the experiment on MOLT-4 leukemia; 101% in the experiment with SR leukemia; 96.5% with RPMI-8226 leukemia. Further, the growth is 107% with OVCAR-8 ovarian; 104% with OVCAR-5 ovarian; 103% with OVCAR-4 ovarian; 110% with SK-OV-3 ovarian; 114% in the experiment on IGROV1 ovarian; 124% in the experiment with OVCAR-3 ovarian. The growth is 115% in the experiment on HS 578T breast and 112% in the experiment with NCI/ADR-RES ovarian.
On to `Nc1c(Br)cc2c(c1Br)Cc1cc(Cl)ccc1-2`, for which the growth with SK-MEL-2 melanoma was 114%; with EKVX NSCLC, 69.1%; in the experiment with SN12C renal, 89.8%; in the experiment on UO-31 renal, 77.6%; in the experiment on TK-10 renal, 130%; with ACHN renal, 81.3%. Moreover, the growth is 74.6% in the experiment with CAKI-1 renal; 121% in the experiment with A498 renal; 94.2% with CCRF-CEM leukemia; 97.4% in the experiment on MOLT-4 leukemia; 80% in the experiment with SR leukemia; 105% with RPMI-8226 leukemia. The growth with OVCAR-8 ovarian was 96.8%; in the experiment on OVCAR-5 ovarian, 93.2%; with OVCAR-4 ovarian, 95.1%; in the experiment with SK-OV-3 ovarian, 82.5%; with IGROV1 ovarian it was 84.3%; in the experiment on OVCAR-3 ovarian, 104%. The results for the growth in the experiment with HS 578T breast and in the experiment on NCI/ADR-RES ovarian were 91.9% and 95.8%, respectively.
As to `N#CCCn1cnc2c(N)ncnc21`, the growth in the experiment on SK-MEL-2 melanoma is 106%; in the experiment with EKVX NSCLC, 104%; in the experiment on SN12C renal, 94.2%; with UO-31 renal, 116%; in the experiment with TK-10 renal it was 114%; in the experiment with ACHN renal, 94%. Besides, the growth in the experiment with CAKI-1 renal is 97%; in the experiment on A498 renal it was 112%; in the experiment on CCRF-CEM leukemia it was 96.7%; in the experiment on MOLT-4 leukemia, 92.1%; with SR leukemia it was 98%; with RPMI-8226 leukemia it was 101%. In addition, the growth in the experiment on OVCAR-8 ovarian was 96.5%; in the experiment on OVCAR-5 ovarian, 98.4%; in the experiment on OVCAR-4 ovarian, 107%; in the experiment with SK-OV-3 ovarian, 99.6%; in the experiment with IGROV1 ovarian it was 125%; with OVCAR-3 ovarian it was 109%. Moreover, the growth with HS 578T breast was 99.5%; in the experiment on NCI/ADR-RES ovarian, 109%.
For the molecule `CC1CCCN(CCCCOc2ccc(-c3ccc(C#N)cc3)cc2)C1` (stereo not given), the growth with SK-MEL-2 melanoma is 88.6%; with EKVX NSCLC, 88.9%; in the experiment with SN12C renal, 89.3%; with UO-31 renal, 74.5%; in the experiment on TK-10 renal, 80.6%; in the experiment with ACHN renal, 111%. Also, the growth in the experiment on CAKI-1 renal was 98.7%; in the experiment with A498 renal it was 82.4%; with CCRF-CEM leukemia, 59.4%; with MOLT-4 leukemia it was 83.4%; with SR leukemia, 86.8%; in the experiment on RPMI-8226 leukemia, 71.1%. Besides, the growth with OVCAR-8 ovarian is 82.3%; in the experiment on OVCAR-5 ovarian, 97.1%; in the experiment with OVCAR-4 ovarian, 93.8%; in the experiment on SK-OV-3 ovarian it was 95.3%; with IGROV1 ovarian, 107%; with OVCAR-3 ovarian, 98.6%. Moreover, the growth was 87.4% in the experiment with HS 578T breast and 89.7% in the experiment with NCI/ADR-RES ovarian.
Take `COC(=O)OC1C(O[C@H]2C[C@H]3[C@@H]4CC=C5C[C@@H](O)CC[C@]5(C)[C@H]4CC[C@]3(C)[C@H]2[C@H](C)C(=O)CCC(C)C)OCC(O)C1OC1OCC(O)C(O)C1OC(=O)c1ccc(OC)cc1` (stereo not given in full): the growth in the experiment on SK-MEL-2 melanoma is -46.1% (active); in the experiment with EKVX NSCLC, 14.3%; in the experiment with SN12C renal, 43.4%; in the experiment with UO-31 renal it was -40.4% (active); in the experiment on TK-10 renal it was 0.902% (active); in the experiment with ACHN renal it was 31.6%. The growth was -16.6% (active) with CAKI-1 renal; -74% (active) in the experiment with A498 renal; -25.9% (active) in the experiment with CCRF-CEM leukemia; -36.5% (active) with MOLT-4 leukemia; 2.6% (active) in the experiment on SR leukemia; -40.7% (active) in the experiment with RPMI-8226 leukemia. Besides, the growth with OVCAR-8 ovarian is 26.8%; in the experiment with OVCAR-5 ovarian it was 31.2%; in the experiment with OVCAR-4 ovarian, 57.1%; in the experiment on SK-OV-3 ovarian, -44.5% (active); in the experiment with IGROV1 ovarian it was 29.5%; with OVCAR-3 ovarian, 58.1%. Also, the growth was -16.5% (active) in the experiment with HS 578T breast and 70.5% in the experiment with NCI/ADR-RES ovarian.
For `CC1=CC(=O)OC1C/C=C(\C)CCC1[C@@]2(C)CCC[C@@](C)(C(=O)O)C2CC[C@@]1(C)O` (stereo not given in full), the growth in the experiment with SK-MEL-2 melanoma is 16.5%; in the experiment on EKVX NSCLC, 38.8%; with SN12C renal it was 41%; in the experiment with UO-31 renal it was 32.2%; in the experiment with TK-10 renal, 53.6%; with ACHN renal, 26.1%. In addition, the growth in the experiment with CAKI-1 renal was 32.9%; with A498 renal, 52.7%; in the experiment on CCRF-CEM leukemia it was 70.2%; in the experiment with MOLT-4 leukemia, 114%; in the experiment on SR leukemia it was 33.2%; in the experiment with RPMI-8226 leukemia it was 24.3%. Further, the growth is 42.8% in the experiment with OVCAR-8 ovarian; 111% in the experiment with OVCAR-5 ovarian; 75.5% with OVCAR-4 ovarian; 98.1% in the experiment on SK-OV-3 ovarian; 107% with IGROV1 ovarian; 56% in the experiment with OVCAR-3 ovarian. Besides, the growth in the experiment with HS 578T breast is 38.5%; with NCI/ADR-RES ovarian, 91.8%.

The values are drawn from PubChem BioAssay (NCI).
